Shown are actives, neighbours in structure and some others; about 4% of the full set was active somewhere.
NALP1 yeast inh = blocks the NALP1 inflammasome reconstituted in yeast. S. cerevisiae NALP1/ASC/caspase-1 growth, X-gal OD620, 72 h. 0.61% of 280,000 active. inhibition, % at 10 µM. AID 2071; in the data active = inhibition mostly above about 24%, no sharp cut-off; inactive = mostly below about 32%
NLRP3 yeast inh = NALP3 inhibition in yeast; Yeast reconstituted NLRP3/ASC/caspase-1, beta-gal luminescence, 24 h; inhibition, % at 10 µM; 0.39% of 330,000 active; AID 2825;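 active = inhibition of 50% or more; inactive = inhibition below 50%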;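 note: plate controls were induced DMSO wells for no effect and uninduced yeast grown without galactose for full effect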
TIM10 inh = TIM10 yeast growth inhibition; S. cerevisiae TIM10 strain growth, BacTiter-Glo luminescence, 24 h; inhibition, % at 10 µM; 1.4% of 330,000 active; AID 463195;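 active = inhibition of 40% or more at the single tested concentration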;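 note: wild-type TIM10 isogenic control strain grown at permissive 25 °C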
tim10-1 inh = tim10-1 yeast growth inhibition. S. cerevisiae tim10-1 ts strain growth, BacTiter-Glo, 24 h. inhibition, % at 20 µM. 2.2% of 330,000 active. AID 463190;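 active = inhibition of at least 40%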;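 note: mutant grown at 25 °C; 0% = DMSO wells with yeast and 100% = wells holding no yeast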
tim23-1 inh = inhibits growth of tim23-1 mutant yeast; S. cerevisiae tim23-1 growth, BacTiter-Glo luminescence, 24 h; inhibition, % at 20 µM; 1.3% of 330,000 active;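 active = growth inhibition of the mutant yeast at or above 50%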;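 note: temperature-sensitive mutant grown at 25 °C; plate controls were DMSO-treated mutant yeast for no effect and medium wells lacking yeast for full effect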
NALP3 confirm = NALP3 inhibition confirmation in yeast | shares compounds with NLRP3 yeast inh | yeast expressing human NALP3, luminescence | inhibition, % at 10 µM | 81% of 1,300 active; in the data active = inhibition above about 48%
Casp1 ASC ctr = active in yeast caspase-1-ASC counter-screen for NALP3 inhibitors; inhibition, % at 10 µM; shares compounds with NLRP3 yeast inh; yeast expressing Caspase-1-ASC, luminescence counter screen; 66% of 1,000 active
NALP3 retest = confirmation retest of NALP3 inhibitors in yeast; AID 488794; yeast expressing human NALP3, luminescence read-out; 53% of 1,000 active; shares compounds with NLRP3 yeast inh; inhibition, % at 10 µM
* marks the source's active call; other numbers are inactive results; . = not tested or not shown. Cut-off read from the data, not from the text of the source, unless noted: active = inhibition above about 50%; inactive = the rest.

SMILES	NALP1 yeast inh	NLRP3 yeast inh	TIM10 inh	tim10-1 inh	tim23-1 inh	NALP3 confirm	Casp1 ASC ctr	NALP3 retest
C=CCc1c(C)nc(SC)nc1Nc1ccc(C(=O)O)cc1	.	6	-13	22	2	.	.	.
COc1ccc(C)cc1NC(=O)CNc1ccccc1CN(C)C1CCCCC1	6	11	-7	16	14	.	.	.
O=S(=O)(Oc1ccc(Cl)cc1)c1cccc2cccnc12	16	58*	-14	4	15	54*	72*	61*
NNc1nc(-c2ccccc2)nc2sc3c(c12)CCCC3	44	43	33	28	42	.	.	.
CCOC(=O)Cc1csc(NC(=O)c2ccc(Br)s2)n1	39*	67*	6	-27	28	76*	.	.
COc1cccc(-c2nn(C)c3sc(C(=O)Nc4ccc5c(c4)OCCO5)cc23)c1	-6	10	7	37	22	.	.	.
Cc1cc(C)cc(NC(=O)N2CCc3ccccc3C2)c1	21	53*	9	26	34	64*	42	28
COc1ccc(C2C(=O)c3ccccc3C2=O)cc1OC	8	2	13	7	7	.	.	.
CC1(NC(=S)N(CCO)CCO)CCS(=O)(=O)C1 (centres undefined)	14	5	-13	-15	-4	.	.	.
Cn1c(N2CCOCC2)c(/C=N/OC(=O)c2ccc(F)cc2)c2ccccc21	4	65*	9	38	17	84*	61*	56*
NCCC(=O)N1c2ccccc2Sc2ccc(Cl)cc21	23	73*	6	-7	5	85*	78*	87*
COc1ccc([C@H]2CC(=O)C=C(c3ccc4c(c3)OCCO4)C2)cc1	.	15	8	21	27	.	.	.
Cc1ccc(C(=O)NNC(=S)NC(=O)c2ccc(Cl)cc2Cl)cc1	8	51*	6	-5	-12	66*	50*	49
CCOc1ccc(/C(O)=C2/C(=O)C(=O)N(CCCN3CCOCC3)C2c2ccc(F)cc2)cc1C (centres undefined)	-4	50*	7	4	7	67*	48	28
C(=N\NCc1ccccc1)/c1ccc2nccnc2c1	19	-7	-12	-6	10	.	.	.
Cc1ccc(-c2cc(NC(=O)CCl)n(-c3ccccc3)n2)cc1	.	54*	14	25	35	33	.	.
CCn1c(SCC(=O)OC2CCCCC2)nc2ccccc2c1=O	25	51*	-11	-12	2	71*	50*	49
CCN(C[C@H]1N[C@@](CC)(C(=O)OC)[C@H]2C(=O)N(C)C(=O)[C@@H]12)C(=O)NC(C)C	.	13	-6	0	6	.	.	.
CC(=O)c1cnc2nc(SCc3ccc(Cl)cc3)nn2c1C	-12	53*	-13	-11	45	71*	64*	50*
COC(=O)c1cn(C(=O)c2ccc(C)cc2)c2ccccc12	19	-6	31	24	17	.	.	.
CCn1c(/C=C/c2ccc(O)c(O)c2)nc2ccccc2c1=O	-8	27	11	20	3	.	.	.
CCc1cccc(NC(=S)N2CCC(c3ccccc3)C2)c1 (centres undefined)	13	52*	39	18	36	56*	62*	45
Cc1nc(C(N)=O)c(N)n1CCc1ccccc1	24	-5	-16	10	8	.	.	.
CC1CCCCN1S(=O)(=O)c1cnc(Cl)c(Br)c1 (centres undefined)	58	55*	-56	-18	4	54*	.	.
COc1ccc(Nc2c(C)cccc2C)cc1	-46	-105	18	21	2	-12	.	.
CCOC(=O)c1c(NC(=O)CC2SC(=NC)N(C)C2=O)sc(C)c1C (centres undefined)	12	60*	4	5	11	59*	60*	43
COc1ccc(S(=O)(=O)N2CCN(c3nc(C)cc(C)n3)CC2)cc1	20	53*	5	33	34	65*	63*	58*

Source: PubChem (Sanford-Burnham Center for Chemical Genomics)
